# TRHR ag = qHTS for Small Molecule Agonists and Allosteric Enhancers of Human TRH Receptor: Primary Screen for Agonists; TRHR cells, calcium flux fluo-8, FDSS agonist mode; activation, % at 2 µM; 360,000 tested, 0.18% active; AID 493084, 2011; further: 0% is about no effect
#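 TRHR-expressing cells loaded with fluo-8 calcium dye; 23 nL library compound pin-transferred, kinetic FDSS fluorescence (Ex 480/Em 530) recorded about 180 s for agonist-induced calcium release, before a 10 nM TRH EC20 addition for potentiator mode.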
# TRHR PAM = qHTS for Small Molecule Agonists and Allosteric Enhancers of Human TRH Receptor: Primary Screen for Enhancers; Thyrotropin-releasing hormone receptor (Homo sapiens), P34981; TRHR cells, fluo-8 calcium fluorescence, EC20 TRH enhancement; enhancement, % at 2 µM; 360,000 tested, 0.66% active; in the data active means enhancement above about 30%; further: 0% is about no effect
#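 TRHR-expressing cells loaded with fluo-8 calcium dye were read kinetically (ex 480/em 530) during compound addition, then stimulated with an EC20 of TRH (10 nM final). Enhancement of the Gq-mediated intracellular calcium response was scored.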
# D1 antag = Antagonist of Human D 1 Dopamine Receptor: qHTS; D(1A) dopamine receptor (Homo sapiens), P21728; HEK293 TREx D1 cells, calcium flux, dopamine EC80; active compounds read low; activity change, negative = inhibition, % at 10 µM; 360,000 tested, 3.2% active; AID 504652, 2011; in the data active means activity change below about -30%; further: on the % scale 0 is the no-effect control and ±100 the full control effect
# Target sequence (P21728 whole entry, looked up): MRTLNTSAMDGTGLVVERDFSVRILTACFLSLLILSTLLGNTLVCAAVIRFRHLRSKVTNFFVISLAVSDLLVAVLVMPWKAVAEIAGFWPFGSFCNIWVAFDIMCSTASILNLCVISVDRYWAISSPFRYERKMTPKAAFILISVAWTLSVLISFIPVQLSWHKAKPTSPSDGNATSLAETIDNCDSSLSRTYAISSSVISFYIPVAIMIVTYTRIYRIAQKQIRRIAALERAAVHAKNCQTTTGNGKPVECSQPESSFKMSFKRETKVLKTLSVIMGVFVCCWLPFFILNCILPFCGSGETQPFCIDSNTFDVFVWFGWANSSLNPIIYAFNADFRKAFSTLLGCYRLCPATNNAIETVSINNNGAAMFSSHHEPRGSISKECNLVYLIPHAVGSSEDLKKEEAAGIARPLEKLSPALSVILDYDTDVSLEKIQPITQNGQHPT
#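 Tetracycline-induced HEK293 Trex D1 cells, force-coupled to calcium, dye-loaded; compounds added and read 180 s, then EC80 dopamine added and calcium flux tracked kinetically another 180 s.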
# D1 potentiator = Potentiators of Human D1 Dopamine Receptor: qHTS; HEK293 TREx D1 cells, calcium flux, dopamine EC20 potentiation; potentiation, % at 10 µM; 360,000 tested, 0.036% active; AID 504651, 2011; in the data active means potentiation above about 30%; further: 0% is about no effect
# D1 agonist = Allosteric Agonists of the Human D1 Dopamine Receptor: qHTS; D(1A) dopamine receptor (Homo sapiens), P21728; HEK293 T-REx D1 cells, calcium flux, agonist mode; activation, % at 2 µM; 360,000 tested, 1% active; further: 0% is about no effect
#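 Agonism was scored from calcium flux recorded over 180 s (1 read/s) after pintool compound addition, following a 10-cycle baseline. Cells were inducible force-coupled HEK293 TREx D1, plated overnight at 30 C and loaded with no-wash calcium dye.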
# * = called active by the depositor. In the library only some 4.6% were active in any assay of this set; here they are far more common. Unless noted, no stated cut-off is given here; in the data, active means activation above about 30%; inactive means the rest.
SMILES,TRHR ag,TRHR PAM,D1 antag,D1 potentiator,D1 agonist
CN1CCN(C(=O)c2ccc(CSc3ccc(Cl)cc3)cc2)CC1,0.5,-6.1,-30.2*,-9.3,18.1
O=C(NCCC(=O)N1CCC2(CC1)NCCc1[nH]cnc12)c1cccc(Br)c1,0.3,6.0,-6.2,6.8,3.5
Cc1cc(C)n(-c2ccc(C(=O)OCC(=O)NC(c3ccccc3)c3ccccc3)cc2)n1,3.4,-4.5,-12.0,-6.3,31.1*
COc1ccc(-c2noc(N3CCC(C(=O)Nc4ccccc4OC)CC3)n2)cc1,-0.2,0.5,-34.1*,-4.0,7.6
CCCOc1cccc(C2c3c(oc4ccccc4c3=O)C(=O)N2c2nncs2)c1 (stereo not drawn),-1.0,10.9,-7.2,-3.4,22.0
COc1cccc(CNC(=O)c2ccc(C)c(S(=O)(=O)N3CCOCC3)c2)c1,0.3,-6.0,-0.6,1.4,2.9
CCOC(=O)CSC1=C(C#N)C(c2ccccc2)C(C(C)=O)=C(C)N1 (stereo not drawn),0.0,-4.5,-30.5*,0.8,0.5
Cc1cccc(NC(=S)N2CCN(c3cc(C)ccc3C)CC2)c1,0.2,-4.5,-34.8*,-8.9,5.1
COc1ccc(CN(C)CC(=O)NC(=O)NCc2ccccc2)c(OC)c1,-0.6,1.5,-55.2*,-8.8,-0.9
CCOC(=O)c1c(NC(=O)COC(=O)c2ccccn2)sc(C)c1C,1.1,-10.3,1.8,3.2,2.2
CC(C)=CC(=O)Nc1ccc(S(=O)(=O)Nc2ccccn2)cc1,0.3,36.8*,9.5,-13.9,0.2
Cc1ccc(C)c(S(=O)(=O)NCc2ccncc2)c1,-2.9,15.2,-42.8*,-11.4,11.0
O=C(O)c1cccc(N/N=C(\N=Nc2ccccc2)c2ccccc2)c1,0.0,-3.9,-8.8,-7.9,3.3
COc1ccc(C)cc1NC(=O)N1CCN(S(=O)(=O)c2ccc3c(ccn3C)c2)CC1,-0.5,-12.4,3.0,-0.8,-1.4
CCOc1ccc(N/C(SCc2cccc([N+](=O)[O-])c2)=C(/C#N)C(N)=O)cc1,-1.5,1.1,-13.6,-6.3,0.5
CCOc1ccc(S(=O)(=O)N2CCCC(C(=O)NCc3ccncc3)C2)cc1Cl (stereo not drawn),-1.4,7.2,-31.4*,-3.9,13.3
CCOC(=O)c1c(NC(=O)CSc2nnc(-c3ccccc3)o2)sc(C(C)=O)c1C,-0.3,-1.9,-2.5,-1.8,1.1
CCc1cccc(NC(=O)CN2C(=O)COc3ccc(S(=O)(=O)Nc4ccccc4)cc32)c1,1.1,-22.4,-1.6,0.2,0.9
Cc1cc(C)cc(NC(=O)C2CCC(CNS(=O)(=O)c3ccc4c(c3)C(C)(C)C(=O)N4C)CC2)c1 (stereo not drawn),-0.1,5.4,8.4,-3.0,6.2
COC(=O)c1ccc(C(=O)OC)c(NC(=O)COC(=O)c2ccc(OC)c(OC)c2OC)c1,0.0,-5.4,-86.3*,-5.5,-0.2
COc1ccc(S(=O)(=O)Cc2ccc(C(=O)N3CCC(C(N)=O)CC3)o2)cc1,-0.8,-1.4,-14.7,-6.2,0.9
CN1CCN(C2=Cc3ccccc3Sc3cc(F)c(F)cc32)CC1,-0.3,5.3,-83.5*,-4.0,56.3*
Cc1c(NC(=S)N/N=C/c2ccc(N(C)C)cc2)c(=O)n(-c2ccccc2)n1C,0.0,-0.8,5.1,5.8,-0.8
Cc1ccccc1CSCCNC(=O)CN(c1ccccc1)S(=O)(=O)N(C)C,-0.7,-9.8,-12.1,-0.6,1.7
Cc1nn(-c2ccccc2)c(-n2cccc2)c1C(=O)NCCc1ccc(Cl)cc1,-1.0,4.3,-29.5,0.3,67.6*
CCOC(=O)CNC(=O)C1CCCc2c1[nH]c1ccc(Cl)cc21 (stereo not drawn),0.0,-1.9,-35.4*,-3.1,16.2
CC(Nc1oc(-c2ccc(COc3ccccc3)o2)nc1C#N)c1ccccc1 (stereo not drawn),0.3,-1.8,16.6,-1.1,1.2
COc1ccc2[nH]c(=O)c(CN(Cc3cccnc3)C(=O)Nc3ccccc3)cc2c1,-0.5,-2.2,-37.0*,-4.3,0.3
Cc1ccc(-c2nc3ccccc3o2)cc1NC(=O)Cc1cccs1,1.7,-11.6,-4.2,-1.7,2.8

# Screens (PubChem BioAssay)
